The values below come from PubChem BioAssay (NCI).

About 83,000 compounds went through this panel and 20% of them were active in at least one assay; those are over-represented in the sample as a whole.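 Activity criterion: percent growth below 10, measured after cells in 96-well plates were exposed to a single compound concentration for 48 hours.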 The source made the active and inactive calls.

The assay has as its system KM12 colon. The assay can be described thus: NCI-60 one-dose screen, 48 h (100 = growth as untreated, 0 = no growth, -100 = all killed). The settings on record: 10 µM unless noted. The procedure:
Growth inhibition of the KM12 human tumor cell line is measured as a screen for anti-cancer activity. Cells are grown in 96 well plates and exposed to the test compound for 48 hours. Compounds are tested at a single concentration, which is 10^-5 M for most compounds. The reported endpoint is percent growth (GI% or GIPRCNT), where numbers from 0 - 100% represent growth inhibition, and numbers from -100% - 0 represent cell death. For example, a value of 40 represents 60% growth inhibition. A value of 0 means no net growth occurred over the course of the experiment. A value of -40 indicates 40% of cells at the beginning of the experiment died by the end of the experiment. A value of -100 means all cells are dead at the end of the experiment.
NCI-60 Human Tumor Cell Lines Screen was performed using the standard one-dose NCI protocol, which is described in more detail at https://dtp.cancer.gov/discovery_development/nci-60/default.htm.
Compounds with GIPRCNT values below 10 were considered active. Activity score was based on GIPRCNT using the following formula: […]
Score is 0 for GIPRCNT values of 100 or above, 50 for GIPRCNT values of 0, and 100 for GIPRCNT values of -100.
On to `C=Cc1cc[n+](CCCCCCCCCCCC)cc1`, for which the growth is 104% (inactive).
Under `O=C(CN1CCOCC1)Nc1ccc2ncnc(Nc3ccc(Oc4cccc(F)c4)c(Cl)c3)c2c1` stands 90.1% (inactive).
Under `COc1ccc(/C=N/C2=C(C#N)C(c3ccccc3[N+](=O)[O-])c3ccc4ccccc4c3O2)cc1` (stereo not given) stands 95.9% (inactive); under `O=C(Nc1nc2ccc(C(=O)N3CCN(c4ccc(Cl)c(Cl)c4)CC3)cc2s1)c1ccc(NCCc2ccccc2)c([N+](=O)[O-])c1`, 107% (inactive).
For `Clc1ccc(N2N=C(c3cccc(Nc4ccncc4)c3)CC2c2ccccc2)cc1` (stereo not given), the growth is 90.4% (inactive).
Under `CC(=O)[C@@H]1CC[C@]2(C(=O)n3ccnc3)CC[C@]3(C)[C@H](CC[C@@H]4[C@@]5(C)Cc6c([nH]c7ccccc67)C(C)(C)[C@@H]5CC[C@]43C)[C@@H]12` stands 84.2% (inactive); under `C=C1C(=O)O[C@H]2[C@H]1CC/C(COC(=O)CCCc1c[nH]c3ccccc13)=C\CC[C@@]1(C)O[C@@H]21`, 85.7% (inactive); under `C#CCNC(=O)[C@H](Cc1ccccc1)NC(=O)[C@]12CC[C@@H](C(=C)C)[C@@H]1[C@H]1CC[C@@H]3[C@@]4(C)Cc5c([nH]c6ccccc56)C(C)(C)[C@@H]4CC[C@@]3(C)[C@]1(C)CC2`, 103% (inactive).
Under `COc1cc(COC(=O)CCCCC[P+](c2ccccc2)(c2ccccc2)c2ccccc2)c(OC)c2c1OCO2` stands 36.1% (inactive).
In the case of `COc1ccc(C(=O)c2cc3c(N)c(C(=O)Nc4cccc(Cl)c4C)sc3nc2C)cc1`, the growth is 10.6% (inactive).
The same measure for `COc1ccc(C2=NN(C(C)=O)C(c3cn(Cc4ccc(Cl)cc4)c4ccccc34)C2)cc1` (stereo not given): 86.4% (inactive).
Turning to `COc1ccc(-c2nc(SC)nc(N3CCOCC3)c2C#N)cc1`, the growth was 99.9% (inactive).
The same measure for `CCCCCCCCN1C(=O)/C(=c2\sc3n(c2=O)C2C(NN=3)N(CC)C(=O)N2CC)c2ccccc21` (stereo not given): 89.9% (inactive); for `COc1cc(C(=O)/C=C/c2c(C)n([O-])c3ccc(Cl)cc3[n+]2=O)cc(OC)c1OC`: 73.1% (inactive); for `CC(=O)c1c(C)[nH]c(-c2nc3ccc(N4CCN(C)CC4)cc3[nH]2)c1-c1ccccc1`: 39.7% (inactive).
Under `CCCNC(=O)Oc1ccc(/C(=C(\C)c2ccccc2)c2ccc(OCCN3CCCCC3)cc2)cc1` stands 58.9% (inactive); under `COc1ccc(C(=O)c2cc3c(N)c(C(=O)Nc4cccc(Br)c4C)sc3nc2C)cc1`, 11.3% (inactive); under `COc1ccc(CC(C)=C(c2ccc(OCCN(C)C)cc2)c2ccc(OCCN(C)C)cc2)cc1`, 75.5% (inactive).
The same measure for `COc1cccc(CCC(=O)c2cc3c(N)c(C(=O)Nc4ccccc4)sc3nc2C)c1`: 23% (inactive).
Regarding `CC(=O)O[C@H]1CC[C@@]2(C)[C@@H](CC[C@@H]3[C@@H]2CC[C@@]2(C)[C@H]3CC[C@]2(O)C(C)=O)C1`, the growth was 107% (inactive).
Regarding `O=S(=O)(c1ccccc1)N1CCCc2ccccc21`, the growth was 100% (inactive).
Consider `CC(O)/C=C/C=C/C(O)CC/C=C/C(=O)NCC(C)(C)O` (stereo not given), for which the growth is 102% (inactive).
Under `COc1ccc2c(Nc3ccc(NS(C)(=O)=O)cc3)c3ccccc3nc2c1` stands -13.2% (active); under `CC(=O)N1N=C(c2cccc(Nc3ccncc3)c2)CC1c1ccccc1` (stereo not given), 101% (inactive); under `COc1ccc(-c2nc(N/N=C/c3cccc(O)c3)nc(N3CCOCC3)c2C#N)cc1`, 72.2% (inactive).
The same measure for `O=S(=O)(O)c1cc(O)c2c(N=Nc3ccc(Nc4ccccc4)c4c(S(=O)(=O)O)cccc34)cc(S(=O)(=O)O)cc2c1`: 101% (inactive); for `CN1CCN(c2c(F)cc(NC3=C(Cl)C(=O)c4ncccc4C3=O)cc2F)CC1`: 105% (inactive).
The same measure for `COc1ccccc1OCC(=O)N1CCCCCC1`: 97.3% (inactive); for `COc1ccc(C(=O)c2cc3c(N)c(C(=O)Nc4cccc5ccccc45)sc3nc2C)cc1`: 12.3% (inactive); for `N#Cc1c(Nc2ccccc2)nn2cc(-c3nc4ccccc4s3)c(N)nc12`: 88.2% (inactive).
`O=C(O)c1cn(C2CC2)c2cc(N3CCN(C(=O)C[n+]4cccc5ccccc54)CC3)c(F)cc2c1=O`: the growth was 92.3% (inactive).
Under `[O-][n+]1ccccc1CCN(O)CCc1cccc[n+]1[O-]` stands 104% (inactive).
The same measure for `COc1ccc(-c2nc(SCC(C)C)nc(N/N=C(/C)c3ccc(OC)c(OC)c3)c2C#N)cc1`: 74% (inactive); for `O=C(O)/C=C\C(=O)N1C/C(=C\c2ccccc2Cl)C(=O)/C(=C/c2ccccc2Cl)C1`: -71.9% (active); for `Cc1ccc(C2C3CC4CCCCC4N3[C@@]3(C(=O)Nc4cc(Cl)ccc43)C2C(=O)c2nc3ccccc3[nH]2)cc1` (stereo not given in full): 38% (inactive).
Consider `COc1ccc(/C(C)=N/NC(=O)CSc2nc3ccccc3c(=O)n2Cc2ccc(S(N)(=O)=O)cc2)c(OC)c1`, for which the growth is 102% (inactive).
The same measure for `CCOC(=O)N1CCN(CCCCl)CC1`: 105% (inactive); for `O=C(N/N=C/c1ccc(F)cc1)c1ccccc1Nc1cccc(C(F)(F)F)c1`: 91.4% (inactive).
With `CC(=O)N1c2ccccc2NC2=C(C(=O)N(C)C2(C)C)C1C` (stereo not given), the growth was 19.8% (inactive).
The same measure for `CC(Oc1ccc(C(=O)NS(=O)(=O)C(C)(C)C)cc1C(F)(F)F)c1ccc(Oc2ccccc2)cn1` (stereo not given): 52.7% (inactive).
